Potency and activity, negative = inhibition data for 96 compounds are collected here from PubChem BioAssay AID504332 (National Center for Advancing Translational Sciences (NCATS), 2011).

About 31,000 (8.9%) of roughly 350,000 compounds were called active. Inconclusive results (about 15%) are left out. The entries come from a sample that favours actives as a whole. Entries that show only a call come without a potency. Values without a mark were called inactive. Calls come from the whole dose curve; as a rule, active = well fitted inhibition curve with a large enough effect; inconclusive = small, poorly fitted or top-dose-only effect; inactive = no such curve, though single readings can be large or run the other way.
Potency is the fitted concentration of half-maximal effect.

For this assay, the target named is Histone-lysine N-methyltransferase EHMT2 (Homo sapiens) (UniProt Q96KQ7). As to the kind of experiment: qHTS Assay for Inhibitors of Histone Lysine Methyltransferase G9a. Note: nearly all actives have a fitted effect of over 75% in size. Conditions: G9a H3K9 monomethylation, AlphaScreen, 2 h; series mostly up to 59 µM. An outline of the steps: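 Chemiluminescent proximity detection of H3K9 monomethylation, read after 10 min bead incubation in the dark. Reaction: 20 nM G9a, 500 nM biotin-H3K9 peptide, 20 uM SAM cofactor, 2 h, room temperature, following 15 min enzyme-compound preincubation.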
Chain of Histone-lysine N-methyltransferase EHMT2 (Homo sapiens) (Q96KQ7 913-1193 limits assumed): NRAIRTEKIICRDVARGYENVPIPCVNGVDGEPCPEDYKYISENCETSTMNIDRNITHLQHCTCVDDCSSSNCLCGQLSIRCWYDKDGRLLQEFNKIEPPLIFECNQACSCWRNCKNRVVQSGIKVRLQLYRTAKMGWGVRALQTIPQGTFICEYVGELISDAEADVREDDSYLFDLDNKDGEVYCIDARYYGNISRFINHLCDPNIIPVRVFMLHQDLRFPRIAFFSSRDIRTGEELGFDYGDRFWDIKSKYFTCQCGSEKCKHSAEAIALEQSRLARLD
(In general: In qHTS, concentration-response curves come from the screen itself.)
In the case of `O=C(c1cccc(Cl)c1)N1CCN(Cc2ccccc2)CC1`, the Potency result was “inactive”. For the compound `NS(=O)(=O)c1ccc(Nc2nc(-c3ccccc3)cs2)cc1`, the Potency is 44.7 µM (active).

In the case of `Cc1cc(C)nc(NC(=O)c2cccc([N+](=O)[O-])c2)c1`, the Potency entry is “inactive”.

Consider `COc1ccc(OCC(=O)N2CCN(C(=O)c3cccs3)CC2)cc1`, for which the Potency result was “inactive”. On the same count and under the same terms, the value for `COc1ccc(CC(=O)Nc2nnc3n2CCS3)cc1OC` was 12.6 µM (active); that for `Cc1ccc(S(=O)(=O)NNC(=O)/C=C/c2cccc(F)c2)cc1` was “inactive”. As for `CN(c1ccccc1)S(=O)(=O)c1cccc(C(=O)NNC(=O)c2ccncc2)c1`, the Potency entry was “inactive”. In the case of `CCCc1ccc(OCC(O)CN2CCN(C(=O)OCC)CC2)cc1` (stereo unspecified), the Potency result is “inactive”. Regarding `COc1ccc(CCNC(=O)CCc2c(C)nc3c(c(C)nn3-c3ccc(C)c(C)c3)c2C)c(OC)c1OC`, the Potency result was “inactive”. Still for that read-out and setting: the value for `COc1ccc(NC(=O)CSc2nc(C)cs2)cc1` was “inactive”. As to `O=C(NC(=S)Nc1cccc2c(O)cccc12)c1cccc(Br)c1`, the Potency is 50.1 µM (active). On to `Cc1ccc(NC(=O)c2cc3cc(C)ccc3n2C)cc1`, for which the Potency result was “inactive”. In the case of `COc1cc(CNCCN(C)C)ccc1OCc1c(F)cccc1Cl`, the activity, negative = inhibition was -50.1% [at 102 µM]. With `COc1cccc(CNC(=O)Cn2c(=O)c3cccn3c3ccc(F)cc32)c1OC`, the Potency result was “inactive”. The same measure, in the same setting: under `COc1ccc(-c2onc(C)c2C)cc1S(=O)(=O)NCCc1ccccc1` stands “inactive”; under `Cc1cccc(-n2ccnc2SCC(=O)Nc2cc(C(F)(F)F)ccc2Cl)c1`, 14.1 µM (active). `COc1cc(OC)c(C(=O)OCC(=O)N2CC(=O)Nc3ccccc32)cc1OC`: the Potency entry was “inactive”. The same measure, in the same setting: under `CCc1cccc(-n2nnc(-c3nsc(NC(=O)c4ccc(C)cc4)n3)c2C)c1` stands “inactive”. As for `O=C(CN1CCN(c2ccc(O)cc2)CC1)Nc1cc(S(=O)(=O)N2CCOCC2)ccc1Cl`, the Potency is 3.16 µM (active). As for `COC(=O)c1ccc(/C=N\n2c(C)nnc2C)cc1`, the Potency entry is “inactive”. In the case of `O=S(=O)(NCCCN1CCOCC1)c1ccc(F)c(Cl)c1`, the activity, negative = inhibition was 27% [at 12.7 µM]. On to `COC(=O)c1[nH]c2ccccc2c1NC(=O)CN1CCCc2ccccc21`, for which the Potency is 44.7 µM (active). Still for that read-out and setting: under `CC(C)(C)c1ccc(C(=O)N2CCC(c3nc(-c4ccc(S(=O)(=O)N5CCCC5)cc4)no3)CC2)cc1` stands “inactive”; under `Cc1ccc(C)n1-c1nnc(N2CCC(C(=O)NCc3ccc(F)cc3)CC2)s1`, “inactive”.

Turning to `COc1ccccc1CN1CCNC(=O)C1CC(=O)N(C)CC1CCOCC1` (stereo unspecified), the activity, negative = inhibition is 13.6% [at 0.0925 µM]. On to `O=C(CCNC(=O)c1ccc(Br)cc1)NCCCc1ccccc1`, for which the Potency entry was “inactive”.

On to `Nc1nc(Nc2ccccc2)nc(NCCO)c1[N+](=O)[O-]`, for which the Potency entry was “inactive”. For `CCNC(=S)N1CCN(C(=O)c2ccco2)CC1`, the Potency result was “inactive”. For `CCCCCC(=O)Nc1ccc(S(=O)(=O)Nc2ccc(Cl)nn2)cc1`, the Potency result is “inactive”.

As for `CC(C)(C)C(=O)NCCCNc1ccc([N+](=O)[O-])cc1`, the Potency entry is “inactive”. For the compound `CC(=O)N1CCc2cc(S(=O)(=O)NC3CCCCC3)ccc21`, the activity, negative = inhibition is -3.98% [at 102 µM]. `CCOC(=O)c1c(NC(=O)CN2C(=O)NC3(CCC(C)CC3)C2=O)sc(C)c1CC` (stereo unspecified): the Potency entry is “inactive”.

`Cc1ccc(C2=NN(C(=O)CSc3nc(N)cc(N)n3)C(c3ccco3)C2)cc1` (stereo unspecified): the Potency was 50.1 µM (active). The same measure, in the same setting: the value for `COc1ccc2oc(=O)c(-c3cn4c(n3)sc3cc(OC)ccc34)cc2c1` was “inactive”. Turning to `Cc1ccc(C2CC(c3cccc(C)c3)n3nc(N)nc3N2)cc1` (stereo unspecified), the Potency result is “inactive”. The same measure, in the same setting: under `O=C(CN1CCCCCC1)Nc1ccc(Br)cc1Br` stands “inactive”; under `COC(=O)c1cn(C)c2ccc(S(=O)(=O)N3CC(C)CC(C)C3)cc2c1=O` (stereo unspecified), 56.2 µM (active). In the case of `CC(=O)N1CCN(CC(c2ccccc2)c2ccccc2)CC1`, the Potency entry is “inactive”.

For `COC(=O)CC1Oc2ccccc2-n2cc(-c3ccccc3)nc21` (stereo unspecified), the Potency result is “inactive”. The same measure, in the same setting: under `CC1(C)CC(CCC(=O)Nc2ccccc2Cl)C(=O)O1` (stereo unspecified) stands “inactive”; under `Cc1cc(C(=O)NNC(=O)c2cccc(S(=O)(=O)N3CCOCC3)c2)c2ccccc2n1`, “inactive”; under `COc1ccc2[nH]c3ccc(OC)cc3c2c1`, 50.1 µM (active). As for `COc1ccc2cc(C(=O)NCC3CCCO3)[nH]c2c1` (stereo unspecified), the Potency entry is “inactive”.

As for `CCOc1ccc(C2C(=O)N(C3CCCCC3)CC(=O)N2CCC2=CCCCC2)cc1OC` (stereo unspecified), the Potency result was “inactive”. As for `Cc1cccc(C)c1NC(=O)CSc1ccc([N+](=O)[O-])cn1`, the Potency result was “inactive”. In the case of `CCC(C)Sc1nc2c(c(=O)[nH]c(=O)n2C)n1CC(O)COc1cccc2ccccc12` (stereo unspecified), the Potency was 7.94 µM (active).

Turning to `O=C(c1ccc(CN2CCOCC2)cc1)N1CCN(c2ccccc2F)CC1`, the Potency result was “inactive”. For the compound `CCCC[C@H]1C(=O)N(c2ccccc2)N(c2ccc(O)cc2)C1=O`, the Potency was 7.94 µM (active). In the case of `O=C(COC(=O)c1ccc(Oc2ccccc2)cc1)Nc1nnc(-c2ccccc2)o1`, the activity, negative = inhibition was 17.6% [at 12.7 µM].

On to `COCCN(Cc1ccccc1)C(=O)Cc1ccc(S(=O)(=O)N2CCOCC2)s1`, for which the activity, negative = inhibition was -3.78% [at 12.7 µM]. With `COC(=O)c1c(NC(=O)CCCC(=O)O)sc2c1CCCCC2`, the activity, negative = inhibition was 23% [at 12.7 µM].

In the case of `CCCCNC(=O)c1cn(CC)c2cc(N3CCN(C(=O)c4ccco4)CC3)c(F)cc2c1=O`, the activity, negative = inhibition was -11.5% [at 102 µM].

With `CC1CCCN(C(=O)c2cc(-c3ccco3)nc3ccccc23)C1` (stereo unspecified), the activity, negative = inhibition is -9.53% [at 2.33 µM]. Turning to `O=C(/C=C/c1ccco1)NC(=S)N1CCCCC1`, the Potency is 70.8 µM (active). `CCCn1c(N)c(C(=O)CSc2nnc3n2CCCCC3)c(=O)[nH]c1=O`: the Potency entry is “inactive”. On to `Cc1c(CC(=O)N2CCN(C(=O)C3COc4ccccc4O3)CC2)c(=O)oc2c(O)c(O)ccc12` (stereo unspecified), for which the Potency is 12.6 µM (active). With `CC(Sc1cccc[n+]1[O-])C(=O)Nc1cccc(S(=O)(=O)N2CCOCC2)c1` (stereo unspecified), the Potency was 8.91 µM (active). Same read-out and setting: the value for `CC(=O)Nc1cccc(C(=O)OCC(=O)Nc2nnc(-c3ccccc3)o2)c1` was “inactive”. For the compound `Cc1cc(-c2ccc(C)c(S(=O)(=O)NCCCN(Cc3ccccc3)C(C)C)c2)on1`, the Potency result is “inactive”.

As to `CCc1nnc2c3ccccc3nc(N3CCN(c4ccc(C)cc4C)CC3)n12`, the Potency entry was “inactive”. `COC(=O)[C@H](Cc1ccccc1)NC(=O)[C@@H]1C[C@H]1[C@@H](NC(=O)OCc1ccccc1)c1ccccc1`: the Potency entry is “inactive”. The same measure, in the same setting: the value for `CCc1c(C)sc(NC(=O)c2cccs2)c1C(N)=O` was 11.2 µM (active).

As for `Cc1cc2nc(-c3ccc(NC(=O)c4cc5ccccc5o4)cc3)oc2cc1C`, the Potency result was “inactive”.

For `CCS(=O)(=O)c1ccc(-c2cccc(NC(=O)c3ccc(Br)o3)c2)nn1`, the Potency result is “inactive”. Regarding `O=S(=O)(Nc1ccc2nc(N3CCOCC3)sc2c1)c1ccccc1`, the Potency was 50.1 µM (active). The same measure, in the same setting: the value for `O=C(CNC(=O)c1cccnc1)N/N=C/c1cc(Br)c(O)c(Br)c1` was “inactive”.

For `CCN(CC)CCNS(=O)(=O)c1ccc(/C=C/C(=O)O)cc1`, the Potency is 39.8 µM (active).

As to `COc1ccc(CCN=C2SCC(=O)N2Cc2ccccc2)cc1OC`, the Potency result was “inactive”. On to `COc1ccccc1N1CCN(C(=O)c2ccc(NC3=NC4CS(=O)(=O)CC4S3)cc2)CC1` (stereo unspecified), for which the Potency entry was “inactive”. With `CC(=O)N1CCCc2cc(S(=O)(=O)N3CCC(C(=O)NCc4ccc(C)cc4)CC3)ccc21`, the Potency entry is “inactive”. In the case of `CCC(=O)N1CCc2cc(Br)cc(S(=O)(=O)CCC(=O)NCCc3ccc(OC)c(OC)c3)c21`, the Potency entry was “inactive”.

For `CCCc1nnc(NC(=O)c2cccs2)s1`, the activity, negative = inhibition was -0.387% [at 12.7 µM].

Regarding `COc1ccc(-c2onc(C)c2C)cc1S(=O)(=O)NCC1CCN(Cc2cccc(F)c2)CC1`, the Potency entry is “inactive”.

`C/C(=N\Nc1ccc(S(N)(=O)=O)cc1[N+](=O)[O-])c1cccs1`: the Potency is 25.1 µM (active). Take `Cc1cc(C)c(NC(=O)CN2CCCCCC2)c(C)c1`: the activity, negative = inhibition is 41.6% [at 0.501 µM]. Regarding `Cc1ccc(-c2csc(NC(=O)Cc3cccs3)n2)cc1C`, the activity, negative = inhibition was -13.1% [at 102 µM]. On to `COc1ccc2[nH]c(C(=O)N/N=C/c3cc(OC)c(OC)c(OC)c3)cc2c1`, for which the Potency entry was “inactive”. For the compound `O=C(CSc1nc(=O)n(Cc2cccnc2)c2c1CCC2)Nc1ccc(F)cc1F`, the Potency result is “inactive”.

For the compound `Nc1c(C(=O)O)cnn1-c1ccccc1`, the Potency result is “inactive”. The same measure, in the same setting: under `CC(=O)N1CCCc2cc(S(=O)(=O)N3CCC(C(=O)NCc4ccc(F)cc4)CC3)ccc21` stands “inactive”. For the compound `CCCOC(=O)CC1C(=O)NCCN1Cc1ccc(F)cc1` (stereo unspecified), the activity, negative = inhibition is 10.2% [at 102 µM]. Turning to `CCC(=O)N1CCc2cc(Br)cc(S(=O)(=O)Nc3ccc(C)cc3C)c21`, the Potency entry was “inactive”. On to `CCOC(=O)c1c(-c2ccc(OC)cc2)oc2ccc(OCc3ccc(C(=O)OC)cc3)cc12`, for which the Potency entry is “inactive”. In the case of `CCCOc1ccccc1C(=O)NCCCC(=O)O`, the activity, negative = inhibition was -1.32% [at 102 µM]. Take `CCOC(=O)c1c(-c2ccccc2)oc2ccc(OCC(N)=O)cc12`: the Potency result is “inactive”. On the same count and under the same terms, under `COc1ccc(CCNC(=O)CCCCn2c(=O)c3ccccc3n(Cc3ccccc3C)c2=O)cc1OC` stands “inactive”. `CN(Cc1ccc(F)cc1)C(=O)COc1ccc2ccccc2c1`: the activity, negative = inhibition is 21.6% [at 102 µM]. With `COc1ccccc1NC(=O)CSc1nnc(C)n1CC1CCCO1` (stereo unspecified), the Potency entry is “inactive”. `CCOC(=O)c1ccc(NC(=O)c2nc(SCc3ccc(F)cc3)ncc2Cl)cc1`: the Potency result is “inactive”. For `Cc1cc(OCC(=O)N2CCN(c3ncccn3)CC2)ccc1Cl`, the Potency result was “inactive”.

Regarding `CC1CCC(NC(=O)CNC(=O)c2ccc3ccccc3c2)CC1` (stereo unspecified), the activity, negative = inhibition was 5.09% [at 0.501 µM]. Regarding `Cc1cc(=O)[nH]c(SCc2cc(Cl)ccc2OC(F)F)n1`, the Potency result was “inactive”. On the same count and under the same terms, under `CC(=O)Nc1ccc(S(=O)(=O)Nc2cc(C)cn(Cc3ccc(C)cc3)c2=O)cc1` stands 44.7 µM (active); under `Cc1ccc(Nc2ccc(C(N)=O)cc2[N+](=O)[O-])cc1`, “inactive”.

On to `COc1ccc(C(C)NC(=O)C23CC4CC(CC(C4)C2)C3)cc1` (stereo unspecified), for which the activity, negative = inhibition was 23.9% [at 102 µM]. Regarding `Cc1cc(/C=C2/C(=N)N3C(=NC2=O)SN=C3S(C)(=O)=O)c(C)n1-c1ccccc1`, the Potency is 35.5 µM (active).
